Pf growth 96h: inhibits malaria parasite growth, 96 h; P. falciparum luciferase reporter growth, 96 h; Potency, µM (doses to about 28.7 µM), most hits filed as inhibitors; AID 504834; 6.9% of 320,000 active
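Readout is luminescence from an integrated firefly luciferase in P. falciparum. Red cells, 2% hematocrit and 0.05% parasitemia final, were cultured with compound through two parasite generations (96 hours) at 37 C, 5% CO2.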
HCV inh: blocks hepatitis C virus; Huh7.5.1 HCVcc-Cre infection, luciferase reporter, 44 h; Potency, µM (titrated, usually from 41.8 µM), hits mostly inhibitors; 3.4% of 340,000 active
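Cells (1,000/well) were plated 4 h before compound, then infected with HCVcc-Cre virus (~0.5 moi). After 44 h further culture, infection was read as luciferase luminescence following a 15 min substrate incubation at room temperature.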
AMA1 RON2 block: inhibitors of Plasmodium falciparum AMA1-RON2 interaction; AID 720542; AlphaScreen AMA1-biotinylated RON2 peptide binding; Potency, µM (series often up to 58.2 µM), hits mostly inhibitors; 0.2% of 360,000 active; note: nearly all actives have a fitted effect of over 45% in size
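AMA1 (3D7) with his tag at 25 nM final met compounds first, then biotinylated RON2 peptide at 25 nM; detection used donor plus acceptor beads, 10 µg/mL apiece, read by AlphaScreen after 30 min at room temperature.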
Pf growth 48h: P. falciparum growth inhibition at 48 hours (one generation); P. falciparum luciferase growth in erythrocytes, 48 h; Potency, µM (top dose mostly 28.7 µM), usual class: inhibitors; 5.9% of 310,000 active
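Cell-based growth assay: transgenic P. falciparum expressing firefly luciferase, cultured in red cells within RPMI 1640 containing 0.5% w/v Albumax, 24 mM bicarbonate and gentamycin. A drop in luciferase activity indicates inhibition.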
Each line names hits and unclear results; the compound was inactive in the other large screens. Rows were chosen to be rich in hits. Some 11% of all compounds tested hit in one or more screens of this group. Calls come from the whole dose curve; as a rule, active = well fitted curve in the direction sought with a large enough effect; inconclusive = small, poorly fitted or top-dose-only effect, or another doubt; inactive = no such curve, though single readings can be large; an effect the other way counts as inactive or inconclusive.

C/C(O)=c1/cnc2nc3ccccc3n2c1=O	none
CC1CC2=C(NC(=S)NC2c2cccc(F)c2)/C(=C/c2cccc(F)c2)C1 (stereo unspecified)	HCV inh 10µM, Pf growth 48h inconclusive
Cn1c(N)c(C(=O)COC(=O)C2CCC(C(C)(C)C)CC2)c(=O)n(C)c1=O (stereo unspecified)	Pf growth 48h 13µM (no result: Pf growth 96h)
COc1cccc(-c2cc(C(=O)Nc3cc(C)n(Cc4ccc(Cl)cc4)n3)no2)c1	HCV inh 6.3µM, Pf growth 48h 10µM
CC1(C(=O)NS(=O)(=O)c2ccc(Cl)cc2)CCN1C(=O)c1ccccc1CCc1ccccc1 (stereo unspecified)	none (no result: Pf growth 96h, HCV inh, Pf growth 48h)
COc1cccc(-c2nn3c(-c4ccco4)nnc3s2)c1	Pf growth 96h 8.3µM
Cc1ccc(Cl)cc1N1CCN(C(=O)C2CCN(S(=O)(=O)c3c(C)nn(C)c3C)CC2)CC1	HCV inh 11µM, Pf growth 48h 8.3µM (no result: Pf growth 96h)
C=CCn1c(SCc2c(Cl)cccc2Cl)nnc1-c1cccnc1	none (no result: Pf growth 96h)
Cc1c(CN(C)C)c2c(n1Cc1ccccc1)C(=O)c1ccc(Br)cc1-2	Pf growth 96h 2.33µM, HCV inh inconclusive, AMA1 RON2 block inconclusive (no result: Pf growth 48h)
Cc1ccnc(NC(=O)CCC(=O)N(CC(=O)NC(C)(C)C)c2ccc3c(c2)OCO3)c1	Pf growth 96h inconclusive
CCN(C(=O)c1ccco1)C1C2CC3CC(C2)CC1C3 (stereo unspecified)	none
COCc1cc(C)nc(SCC(=O)Nc2cccc3cccnc23)c1C#N	Pf growth 96h 12µM
CCC(=O)c1cc(-c2nc3ccccc3n2C)n(C)c1	none (no result: Pf growth 96h)
CC(C)c1ccc(NC2CCCN(C(=O)CCN3Cc4ccccc4C3=O)C2)cc1 (stereo unspecified)	Pf growth 96h 1.85µM
CS(=O)(=O)c1nc(S(=O)(=O)c2ccc(Cl)cc2)c(N2CCOCC2)s1	Pf growth 96h inconclusive, Pf growth 48h inconclusive
CCCCCCCCNC(CO)(CO)CO	none
COc1ccc(N2C(=O)CCC(C(=O)NCc3ccccn3)C2c2ccc(F)cc2)cc1 (stereo unspecified)	Pf growth 96h inconclusive (no result: Pf growth 48h)
COc1ccc(CCN(C)CC(O)COc2c(C)ccc(C)c2C)cc1OC (stereo unspecified)	Pf growth 96h inconclusive, HCV inh inconclusive, Pf growth 48h 15µM
COCCNC(=O)NC(=O)COC(=O)c1cc([N+](=O)[O-])ccc1Sc1nc(C)cs1	none
COc1cc2c(cc1NC(=O)C1CCCO1)oc1ccccc12 (stereo unspecified)	HCV inh 7.9µM (no result: Pf growth 96h)
NCCCC[C@@H](C(=O)NCCCCCCCCCCC(=O)N1CCNCC1)n1cc(CCO)nn1	Pf growth 96h inconclusive, Pf growth 48h inconclusive
Cc1cc(N2CCCCC2)nc2c(C)cccc12	none
CCn1c(N2CCN(CC(=O)c3c(C)n(C)c4ccc(OC)cc34)CC2)nc2c1c(=O)[nH]c(=O)n2C	Pf growth 96h 10µM, HCV inh inconclusive, Pf growth 48h inconclusive
Cc1ccc(CN2CCc3[nH]c(=O)[nH]c(=O)c3C2)cc1	Pf growth 96h 1.2µM
O=C1C2CCCN2C(=O)N1CCCCN1CCN(c2cccc(Cl)c2)CC1 (stereo unspecified)	Pf growth 96h 13µM, HCV inh inconclusive
CC(C)c1ccc(CC(C)C2C3=C(CCCC3=O)OC3=C2C(=O)CCC3)cc1 (stereo unspecified)	none (no result: Pf growth 48h)
FC(F)(F)c1ccc(Cl)c(NC(=S)N/N=C/c2ccccc2Cl)c1	Pf growth 96h 1.47µM, Pf growth 48h inconclusive
COc1ccc(CN2CCN(Cc3ccc(C)cc3)CC2)c(OC)c1	HCV inh inconclusive
COc1ccc(CCNC(=O)c2cc3c(=O)n4ccccc4nc3n(C3CCCCC3)c2=N)cc1OC	Pf growth 96h 10.4µM, Pf growth 48h inconclusive
COc1cc(C(=S)N2CCOCC2)cc(OC)c1OS(=O)(=O)c1ccc(Cl)cc1	Pf growth 96h 10.4µM, Pf growth 48h inconclusive
O=[N+]([O-])c1ccc(OCC(O)CN(C2CCCCC2)C2CCCCC2)cc1 (stereo unspecified)	Pf growth 96h inconclusive, Pf growth 48h inconclusive
O=C(NC1CCN(S(=O)(=O)c2cccc(Cl)c2)CC1)C1CCCCC1	none
COc1ccccc1NC(=O)COc1ccc(CO)cc1Cl	HCV inh 10µM (no result: Pf growth 96h)
Cc1ccc(S(=O)(=O)NNC(=O)C(=O)NNc2ccccn2)cc1	AMA1 RON2 block 32µM
